The whole screen tested about 3,200 compounds, of which about 300 (9.4%) showed activity. The entries come from a sample that favours actives as a whole.
System: A673/TR/shEF
Test: cell viability (LOESS-normalised, relative to median of negative controls) (log2 ratio); higher = more viable cells (less compound effect), active = hit call of the paper (over 3 MAD below the median)
Settings: treatment time: 72 h
Summary of the method: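 For three days, A673/TR/shEF Ewing sarcoma cells in 384-well plates (1,500 per well) were treated with library compounds at two or more concentrations or with DMSO controls, after doxycycline had been added or withheld 24 h beforehand to induce EWS-FLI1 shRNA knockdown. Viability was read by CellTiter-Glo luminescence on an Envision reader. The data were LOESS-corrected per plate, divided by the median of negative controls and log2-transformed.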

[1] = 0.25 µM, library screen: screen1, EWS-FLI1 expression: high (no doxycycline)
[2] = 0.25 µM, library screen: screen1, EWS-FLI1 expression: low (doxycycline-induced shRNA knockdown)
[3] = 2.5 µM, library screen: screen1, EWS-FLI1 expression: high (no doxycycline)
[4] = 2.5 µM, library screen: screen1, EWS-FLI1 expression: low (doxycycline-induced shRNA knockdown)
[5] = 0.25 µM, library screen: screen2, EWS-FLI1 expression: high (no doxycycline)
[6] = 0.25 µM, library screen: screen2, EWS-FLI1 expression: low (doxycycline-induced shRNA knockdown)
[7] = 2.5 µM, library screen: screen2, EWS-FLI1 expression: high (no doxycycline)
[8] = 2.5 µM, library screen: screen2, EWS-FLI1 expression: low (doxycycline-induced shRNA knockdown)

Measured: cell viability (log2)

COc1cc([S+](C)[O-])ccc1-c1nc2ncccc2[nH]1 (stereo not given)
inactive: [1] 0.101 | [2] 0.00949 | [3] 0.131 | [4] 0.0599

C[S+]([O-])c1ccc(-c2nc(-c3ccc(F)cc3)c(-c3ccncc3)[nH]2)cc1 (stereo not given)
inactive: 0.025 µM, library screen: screen1, EWS-FLI1 expression: low (doxycycline-induced shRNA knockdown) 0.136 | [1] 0.263 | [2] 0.121 | [4] 0.238 | 25 µM, library screen: screen1, EWS-FLI1 expression: low (doxycycline-induced shRNA knockdown) 0.274
0.29: 0.025 µM, library screen: screen1, EWS-FLI1 expression: high (no doxycycline)
active: [3] -0.235 | 25 µM, library screen: screen1, EWS-FLI1 expression: high (no doxycycline) -0.108

C/C1=C\CC(C)(C)/C=C\CC2(C)OC2CC1 (stereo not given)
inactive: [1] 0.0693 | [2] 0.00465 | [3] 0.118 | [4] 0.162

CC(C)CCC[C@@H](C)[C@H]1CC[C@H]2C3=CC[C@H]4C[C@@H](O)CC[C@]4(C)[C@H]3CC[C@]12C
inactive: [1] -0.0717 | [2] -0.021 | [3] 0.0758 | [4] 0.0695

C[C@H]1COC2=C1C(=O)C(=O)c1c2ccc2c1CCCC2(C)C
active: 25 µM, library screen: screen3, EWS-FLI1 expression: high (no doxycycline) -0.196 | 25 µM, library screen: screen3, EWS-FLI1 expression: low (doxycycline-induced shRNA knockdown) -0.308
inactive: 0.103 µM, library screen: screen3, EWS-FLI1 expression: high (no doxycycline) 0.0338 | 0.103 µM, library screen: screen3, EWS-FLI1 expression: low (doxycycline-induced shRNA knockdown) 0.0754 | 0.308 µM, library screen: screen3, EWS-FLI1 expression: high (no doxycycline) 0.0526 | 0.308 µM, library screen: screen3, EWS-FLI1 expression: low (doxycycline-induced shRNA knockdown) 0.0683 | 0.926 µM, library screen: screen3, EWS-FLI1 expression: high (no doxycycline) 0.0196 | 0.926 µM, library screen: screen3, EWS-FLI1 expression: low (doxycycline-induced shRNA knockdown) 0.0264 | 2.8 µM, library screen: screen3, EWS-FLI1 expression: high (no doxycycline) -0.0315 | 2.8 µM, library screen: screen3, EWS-FLI1 expression: low (doxycycline-induced shRNA knockdown) -0.0274 | 8.3 µM, library screen: screen3, EWS-FLI1 expression: high (no doxycycline) 0.0932 | 8.3 µM, library screen: screen3, EWS-FLI1 expression: low (doxycycline-induced shRNA knockdown) -0.035

CCN1CCC[C@H]1CNC(=O)c1c(OC)ccc(I)c1O
inactive: [5] 0.251 | [6] 0.174 | [7] 0.0364 | [8] 0.15

Cc1ccsc1C=C1SC(=S)N(CC(=O)O)C1=O
inactive: [1] 0.0973 | [2] 0.0799 | [3] 0.133 | [4] 0.152

C=CCN1C(=O)/C(=C2\SC(=S)N(c3c(C)n(C)n(-c4ccccc4)c3=O)C2=O)c2ccccc21
inactive: [1] -0.0187 | [2] -0.00404 | [3] 0.0713 | [4] -0.0309

OCC(O)C1NCC(O)C1O (stereo not given)
inactive: [5] 0.0417 | [6] 0.103 | [7] 0.000766 | [8] 0.0189

Cc1cc(N)c2ccccc2[n+]1CCCCCCCCCC[n+]1c(C)cc(N)c2ccccc21
active: [3] -1.46 | [4] -0.54 | [7] -0.865 | [8] -0.463
inactive: [1] 0.139 | [2] 0.0436 | [5] 0.122 | [6] 0.0489

CC[C@H]1C(=O)OC[C@@H]1Cc1cccn1C
inactive: [1] 0.154 | [2] 0.0128 | [3] 0.143 | [4] 0.0953
